Screens deposited in PubChem by National Center for Advancing Translational Sciences (NCATS).
Pf Dd2 inh – inhibitors of Plasmodium falciparum Dd2 growth | P. falciparum Dd2 growth, SYBR Green, 72 h | Potency, µM (doses to about 28.9 µM), usual class: inhibitors | 120,000 tested, 4.3% active | AID 1347417; active = well fitted inhibition curve with a large enough effect; note: nearly all actives have a fitted effect of over 65% in size
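Readout: SYBR Green fluorescence, 485 nm excitation, 535 nm emission, after ~16 h lysis at 37C. Before that, Dd2-infected red cells (2.5% hematocrit) grew 72 h with compound, 29 uM top final concentration.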
Numbers stand for hits; – = inactive; [ ] = dose if it differs, or a comment. The full list was thinned out, with hits kept by preference.

SMILES | Pf Dd2 inh
O=C(NCCCCc1ccccc1)c1nn(-c2ccccc2)nc1CO | –
CCN1CCN(CCCNC(=O)Cn2c(-c3cccs3)cc3ccccc32)CC1 | –
CN1CCN(c2ncnc3sc4c(c23)CCN(Cc2ccco2)C4)CC1 | 11µM
CCOc1ccc(N2CC(c3nc4ccccc4n3CCOc3ccc(CC)cc3)CC2=O)cc1 (stereo not drawn) | –
CCN(CC)c1cc(C)c2cc(NC(=O)c3cccc(F)c3)ccc2n1 | –
CC(C)Oc1ccccc1CN1CCC2(CC1)CC(O)CCO2 (stereo not drawn) | 5.01µM
Cc1cn2nc(C(=O)Nc3ccc(F)c(C)c3)cc2c(N2CCSCC2)n1 | –
COc1ccc(CNC(=O)C[C@@H]2CCNC[C@@H]2Cc2cc(-c3ccc(OC)cc3)on2)cc1 | –
Cc1ccc(NS(=O)(=O)c2ccc3c4c(cccc24)C(=O)N3)c(C)c1 | –
O=C([C@@H]1C[C@H](Oc2cccnc2)CN1C(=O)c1ccccn1)N1CCOCC1 | –
O=C(c1cccc2[nH]ccc12)N1CCC2(CCCCO2)CC1 | –
Cc1ccc2c(c1)NC(=O)C(CC(=O)Nc1cc(Cl)ccc1C)O2 (stereo not drawn) | –
O=C(O)CCn1ncc2cc(OCc3ccc(-c4cccc(CO)c4)cc3)ccc21 | –
O=C(C1CCN(c2nc(-c3ccccc3)nc3c2CCC3)CC1)N1CCCNCC1 | 8.9µM
O=C(O)C1Cn2cccc2C(=O)N1Cc1cccnc1 (stereo not drawn) | –
COc1ccc(-c2noc([C@@H]3CCCN3C(=O)c3ccccn3)n2)cc1 | –
COc1ccccc1CNC(=O)CCCn1c(=O)c2ccccc2n(CC(=O)Nc2c(C)cc(C)cc2C)c1=O | –
CCn1nccc1C(=O)N1CCC2(CC1)NC(=O)N(c1ccccc1)N2 | –
CCCNC(=O)c1c(NC(=O)c2ccc(C)cc2)sc2c1CCCCC2 | –
O=C(Nc1cnc(-c2ccccc2)nc1)c1cccc(F)c1 | –
CC(=O)Nc1ccc(C2(C(=O)NCc3ccc(F)c(Cl)c3)CCC2)cc1 | –
O=C1CCN(S(=O)(=O)c2ccccc2)CCCN(Cc2ccccn2)CCN1 | –
CCN(CC)C(=O)c1sc2c(c1C)c(=O)n(Cc1ccccc1)c(=O)n2Cc1c(C)cc(C)cc1C | 10µM
COc1ccc(-c2nc(C(C)C)nc3c2CCN(C(=O)c2ccccc2)CC3)cc1 | –
CC(=O)NCCc1ncc(C)n1C1CCCC1 | –
SMILES | Pf Dd2 inh
Cc1cc(C)cc(OCC(=O)Nc2ccc(-c3nc4ncccc4o3)cc2C)c1 | –
COc1ccc(C(=O)c2cn(Cc3ccccc3OC)c3cc4c(cc3c2=O)OCO4)cc1 | –
CCN(CC)c1ccc(NC(=O)Cn2c3ncccc3c(=O)n2-c2ccccc2)c(C)c1 | –
O=c1[nH]nc2n1CCN(Cc1ccc3c(c1)CCO3)CC2 | –
NCCc1cccc(CN2CCC(Oc3cccc(F)c3)CC2)c1 | 10µM
Cn1cccc1CN1CCC(C2CCN(S(C)(=O)=O)CC2)C1 (stereo not drawn) | –
CCCCn1c(=O)c2oc3ccccc3c2n(CC(=O)Nc2ccc(CC)cc2)c1=O | –
O=C(N1CCOCC1)N1CCCCC1c1nnc2n1CCNC2 (stereo not drawn) | –
COc1ccc(-c2nn(-c3ccccc3)cc2CN2CCN(C)CC2)c(F)c1 | 10µM
O=C(c1cccc(F)c1)N1CCCC(Nc2ccc(F)cc2)C1 (stereo not drawn) | –
OC(c1cccc(C(F)(F)F)c1)c1nc(Nc2cccc(Cl)c2)n[nH]1 (stereo not drawn) | 7.9µM
CCOc1ccc(C2=C(C(C)=O)Sc3nnc(C)n3N2C(C)=O)cc1 | 1.1µM
CCn1c2c(c(=O)n1-c1ccccc1)CCN(Cc1ncccn1)C2 | –
O=C(Cn1ncc2c3ccccc3n(Cc3ccc(Cl)cc3)c2c1=O)NCCCc1ccccc1 | –[0.594 µM]
O=C1N(Cc2ccccc2)c2ccccc2C12CCN([S+](=O)([O-])c1ccccc1)C2 (stereo not drawn) | –
O=C(CSC1=Nc2ccccc2C2=NC(CC(=O)NC3CCCCC3)C(=O)N12)Nc1ccc(F)cc1 (stereo not drawn) | –
N#Cc1cccc(CN2Cc3[nH]cnc3C[C@H]2c2nc(-c3cccc([N+](=O)[O-])c3)no2)c1 | 13µM
O=C(CCC[C@@H]1[C@H]2CCCN3CCC[C@@H](CN1C(=O)c1ccco1)[C@@H]23)NCC1CC1 | –
COc1ccc(-c2csc(=Nc3ccccc3)n2CCO)cc1F | –
COc1cccc(CN2CCc3nn(C)c(=O)n3CC2)c1OC | –
COc1ccc(OC)c(CNC(=O)C2(CCO)CCN(c3ncccn3)C2)c1 (stereo not drawn) | –
CCOC(=O)c1ccc2nc(C)cc(Nc3cccc(C(=O)O)c3)c2c1 | –
CCOc1ccc(-c2nnc(SCC(=O)c3ccc(Br)cc3)n2-c2ccccc2)cc1 | –
O=C(Cc1ccsc1)N1CCC(Nc2cccnc2)C1 (stereo not drawn) | –[5.79 µM]
C=CCN(C)C(=O)[C@@H](C)C1CC[C@@]2(C)Cc3sc(NC(=O)CC(C)(C)C)nc3[C@@H](C)[C@@H]2[C@H]1O (stereo partly drawn) | –
SMILES | Pf Dd2 inh
Cc1ccc(OCCSc2nnc(-c3cccs3)o2)cc1 | 11.2µM
CC(=O)Nc1nonc1-c1nnc(SCC(=O)Nc2ccc(C)c(Cl)c2)n1C | –
COc1cc(OC)cc(C(=O)Nc2ccc3c(c2)n(C)c(=O)c(=O)n3C)c1 | –
CC1=C[C@@H](CNC(=O)CCCC(=O)O)[C@H](C(C)C)C[C@H]1Cc1nc2ccc(Cl)cc2[nH]1 | –
COc1ccc(NC(=O)c2cnc3c(c2)N(C(=O)Cc2ccc(O)cc2)CCC3)cn1 | –
CCOc1ccc(C(=O)NC2CC(c3cc(N4CCOCC4)ncn3)C2)o1 (stereo not drawn) | –
Cc1ccc(Cn2nnc(C(=O)Nc3ccc(F)c(F)c3)c2N)cc1 | 0.89µM
CSc1ccc(CCNC(=O)c2ccc3c(c2)c(C)c(C)n3Cc2ccc(F)cc2)cc1 | –
COCCCNc1ncnc2sc3c(c12)CCN(Cc1cccnc1)C3 | 5µM
Cc1ccc(OC2(C(=O)O)CCN(C(=O)c3nc(C)oc3C)CC2)cn1 | –
Cc1ccc(NC(=O)c2cc(-c3ccc(Br)s3)nc3ccccc23)cc1F | –
COCCNC(=O)c1ccc(OC2CCN(CC3CCOC3)CC2)c(Cl)c1 (stereo not drawn) | –
COc1ccc(C(=O)N2CCCC(c3nc(-c4ccccc4)no3)CCNC(=O)CC2)c(OC)n1 (stereo not drawn) | 11µM
O=C(c1cn(CCOc2ccccc2F)c2ccccc12)C1CCCCC1 | –
c1ccc(-n2cc(CN3CCN(c4nc5ccccc5o4)CC3)nn2)cc1 | –
CC(C)c1nc2ccccc2n1CC(=O)NC1CCCN(c2ncccn2)C1 (stereo not drawn) | –
CCOc1ccc(NC(=O)Cn2c(=O)n(CCCCC(=O)NCCc3ccc(Cl)cc3)c(=O)c3ccccc32)cc1 | –
COc1ccc(CNC(=O)CN2C(=O)COc3ccc(S(=O)(=O)NC4CCCC4)cc32)cc1 | –
CCCCNC(=O)C1c2ccccc2C(=O)N(CCOC)C12CCCCC2 (stereo not drawn) | –
COc1ccc(OCC(=O)N(Cc2cccs2)c2ccc(OC)cc2)cc1 | –
Cc1ccc2oc(-c3ccc(NC(=O)c4cccc(F)c4)c(C)c3)nc2c1 | –
CCOc1ccc(CCCC(=O)N[C@@H]2CCOC[C@H]2OC)cc1C | –
Cc1ccc(C)c(N2CCN(S(=O)(=O)c3cc(Br)cc4c3N(C(=O)C3CC3)CC4)CC2)c1 | –
O=[N+]([O-])c1cccc(-c2noc([C@@H]3Cc4nc[nH]c4CN3Cc3ccc(F)cc3)n2)c1 | 10µM
CCN(CC)CCNC(=O)c1cc(-c2ccc(Br)s2)nc2ccccc12 | 11.2µM
